# Assay results as given in PubChem BioAssay (Tox21).
# Inconclusive results are not listed. A call without a number means that no potency is given here. Activity calls are given as the source filed them. The call rests on the fitted dose curve; in most records, active means well fitted activation curve with a large enough effect in the repeat runs; inconclusive means weak or mixed curves, or effect the other way; inactive means no such curve, though single readings can be large or run the other way.
# Assay: qHTS assay to identify small molecule agonists of the retinoic acid receptor (RAR) signaling pathway (AID 1159553)
# Conditions: C3RL4 RARE luciferase reporter, agonist, 6 h; series mostly up to 73.3 µM
# Description: National Center for Advancing Translational Sciences [NCATS] NIH Chemical Genomics Center [NCGC] U.S. Environmental Protection Agency [EPA] National Institutes of Environmental Health Sciences [NIEHS] National Toxicology Program [NTP] Assay overview: All-trans Retinoic acid (atRA) is the potent natural metabolite of retinol and plays an important role in normal embryonic development and maintenance of cellular phenotype in adult animals. atRA is the activating ligand for the retinoic acid receptors (RARs) which form heterodimers with retinoid X receptors (RXRs) on the retinoic acid response element (RARE). Through activation of the RAR/RXRs nuclear receptors, atRA regulates the transcription of a large number of protein-coding genes and regulatory RNAs. Intracellular levels of atRA are controlled by the retinol signaling pathway (RSP) that regulates the biosynthesis and catabolism of atRA to maintain physiological levels. Chemicals that interfere with the RSP can cause abnormal intracellular levels of atRA and therefore are potential developmental toxicants. To assess compounds for the potential adverse effect on embryonic development through interfering with retinol signaling, a cell-based RARE luciferase reporter gene assay was used. C3RL4 cell line (OARSA/CFSAN/FDA, Laurel, MD) was used to screen Tox21 10K compound library for identifying activators of the RSP.
# Assay Protocol Summary: C3RL4 cells were seeded at 1,000/well in 5 uL of assay medium into white solid 1,536-well tissue culture plates (Greiner Bio-One North America Inc. Monroe, NC) using a Multidrop Combi (Thermo Scientific, Waltham, MA) dispenser. After incubation at 37 C and 5% CO2 for an overnight, 23 nL of compounds dissolved in DMSO, positive control or DMSO only were transferred by a Pintool station (Kalypsys, San Diego, CA). After 6 hr incubation at 37 C and 5% CO2, 5 uL of Amplite Luciferase reagent (AAT Bioquest Inc. Sunnyvale, CA) was added to each assay plate using a Flying Reagent Dispenser (FRD) (Aurora Discovery, San Diego, CA). Luminescence was quantified on a ViewLux plate reader (PerkinElmer, Waltham, MA) after 30 min incubation at room temperature.
# Potency means the concentration at half of the fitted maximal effect.
row,SMILES,Potency
1,O=C(N[C@H]1N=C(c2ccccc2F)c2cccc3c2N(CC3)C1=O)c1cc2ccccc2[nH]1,inactive
2,CC1CCCC1,inactive
3,CN1C2CCC(C)(C)C1CC(OC(=O)C(O)(c1cccs1)c1cccs1)C2 (stereo not given),inactive
4,CC(C)(C)c1ccc(OP(=O)(Oc2ccccc2)Oc2ccccc2)cc1,inactive
5,CNC(=O)Oc1cc(C)cc(C(C)C)c1,inactive
6,C#CCC1=C(C)C(OC(=O)C2C(C=C(C)C)C2(C)C)CC1=O (stereo not given),inactive
7,CCOC(=O)CCN(SN(C)C(=O)Oc1cccc2c1OC(C)(C)C2)C(C)C,inactive
8,CCCCC/C=C\C/C=C\C/C=C\C/C=C\CCCC(=O)NCC(=O)O,inactive
9,Nc1ccc(N=Nc2ccccc2)cc1,0.386 µM (active)
10,Oc1ccc2[nH]cc(CCCCN3CC=C(c4ccccc4)CC3)c2c1,inactive
11,c1cc[n+]2c(c1)-c1cccc[n+]1CC2,inactive
12,CCC(C)c1cccc(C(C)CC)c1O (stereo not given),inactive
13,O=[N+]([O-])c1cccc2cccc([N+](=O)[O-])c12,inactive
14,O=c1[nH]c(Cl)c(Cl)cc1Cl,inactive
15,C#CCO,inactive
16,CCCCC(CC)COC(=O)c1ccccc1C(=O)OCC(CC)CCCC (stereo not given),inactive
17,C=CCOC(=O)c1ccccc1N,inactive
18,CSSC,inactive
19,CCCCC(CC)COC(=O)OOC(C)(C)C (stereo not given),inactive
20,Nc1nc(N)c(N)c(N)n1,inactive

row,SMILES,Potency
1,CCCCN(CCCC)C(=S)S,inactive
2,CC(C)[C@@H](Nc1ccc(C(F)(F)F)cc1Cl)C(=O)OC(C#N)c1cccc(Oc2ccccc2)c1 (stereo not given in full),inactive
3,ClSC(Cl)(Cl)Cl,inactive
4,COCCC#N,inactive
5,O=P(Cl)(Cl)Cl,inactive
6,c1ccc2c(c1)cc1ccc3cccc4ccc2c1c34,11.1 µM (active)
7,Cc1c([N+](=O)[O-])c(C)c([N+](=O)[O-])c(C(C)(C)C)c1[N+](=O)[O-],inactive
8,CCC1(CC)C(=O)N=C(O)NC1=O,inactive
9,O=[N+]([O-])c1ccccc1-c1ccccc1,inactive
10,CSC(=O)c1c(C(F)F)nc(C(F)(F)F)c(C(=O)SC)c1CC(C)C,inactive
11,Brc1ccc(Oc2ccc(Br)cc2Br)c(Br)c1,13.7 µM (active)
12,Cc1cc(C2CC2)nc(Nc2ccccc2)n1,19.3 µM (active)
13,COC(=O)c1cc(Oc2ccc(Cl)cc2Cl)ccc1[N+](=O)[O-],inactive
14,O=C1C[C@@H]2OCC=C3CN4CC[C@]56c7ccccc7N1[C@H]5[C@H]2[C@H]3C[C@H]46,inactive
15,COP(=O)(OC)O/C(=C\Cl)c1cc(Cl)c(Cl)cc1Cl,inactive
16,Nc1nc(N)nc(Cl)n1,inactive
17,Cc1ccn2nc(S(=O)(=O)Nc3c(F)cccc3F)nc2n1,inactive
18,C#CC1(O)CCCCC1,inactive
19,CCCCON=O,inactive
20,CC#C[C@]1(O)CC[C@H]2[C@@H]3C[C@H](C)C4=CC(=O)CC[C@]4(C)[C@H]3CC[C@@]21C,inactive
